# Of roughly 7,900 targets only a part is listed; those with a hit were picked by preference. About 0.6% of all pairs of compound and target were hits. Unmarked numbers belong to inactive results.
# Columns and labels:
# Assay in all cases: log2 fold change, soluble protein after heating vs DMSO (PISA); higher = thermal stabilisation; K562 cells, 10 uM, 30 min; active = over 0.2 and 3.5 SD of the protein, either way, in both replicates (recomputed)
# [1] = compound: CS(=O)(=O)c1ccc(-c2cnc(N)c(C(=O)Nc3ccccc3)n2)cc1
# In short: (§1)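 K562 cells (2×10^6 cells/mL) were treated with 10 μM compound for 30 min, and aliquots were heated for 3 min over 48°C-58°C. Pooled aliquots were extracted in PBS with 0.5% NP-40 at 4°C, and the supernatant after 21,000xg for 90 min was measured by TMTpro 16plex LC-MS/MS with channel sums equalised. Reported thermal stability, relative to control samples and from duplicates, is a log2 fold change.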
# crizotinib = compound: C[C@@H](Oc1cc(-c2cnn(C3CCNCC3)c2)cnc1N)c1c(Cl)ccc(F)c1Cl [crizotinib]
# In short: as §1
# [2] = compound: C[C@@H]1COCCN1C2=NC(=NC(=C2)C3(CC3)S(=O)(=O)C)C4=C5C=CNC5=CC=C4
# In short: as §1
# [3] = compound: C[C@H](C1=CC=C(C=C1)C(=O)NC2=C3C=CNC3=NC=C2)N
# In short: as §1
# duvelisib = compound: C[C@H](Nc1ncnc2nc[nH]c12)c1cc2cccc(Cl)c2c(=O)n1-c1ccccc1 [duvelisib]
# In short: as §1
# gandotinib = compound: Cc1cc(Nc2cc(CN3CCOCC3)c3nc(C)c(Cc4ccc(Cl)cc4F)n3n2)n[nH]1 [gandotinib]
# In short: as §1
# tozasertib = compound: Cc1cc(Nc2cc(N3CCN(C)CC3)nc(Sc3ccc(NC(=O)C4CC4)cc3)n2)n[nH]1 [tozasertib]
# In short: as §1
# [4] = compound: Cc1cc(SCc2sc(-c3ccc(C(F)(F)F)cc3)nc2C)ccc1OCC(=O)O
# In short: as §1
# doramapimod = compound: Cc1ccc(-n2nc(C(C)(C)C)cc2NC(=O)Nc2ccc(OCCN3CCOCC3)c3ccccc23)cc1 [doramapimod]
# In short: as §1
# ispinesib = compound: Cc1ccc(C(=O)N(CCCN)[C@@H](c2nc3cc(Cl)ccc3c(=O)n2Cc2ccccc2)C(C)C)cc1 [ispinesib]
# In short: as §1
# bafetinib = compound: Cc1ccc(NC(=O)c2ccc(CN3CC[C@H](N(C)C)C3)c(C(F)(F)F)c2)cc1Nc1nccc(-c2cncnc2)n1 [bafetinib]
# In short: as §1
# [5] = compound: Cc1cccc(CC(=O)N2CCc3c2ccc(-c2cn(C)c4ncnc(N)c24)c3F)n1
# In short: as §1
# nilotinib = compound: Cc1cn(-c2cc(NC(=O)c3ccc(C)c(Nc4nccc(-c5cccnc5)n4)c3)cc(C(F)(F)F)c2)cn1 [nilotinib]
# In short: as §1
# [6] = compound: Cc1nc(Nc2n[nH]c3c2CN(C(=O)N[C@H](CN(C)C)c2ccccc2)C3(C)C)c2sccc2n1
# In short: as §1
# dasatinib = compound: Cc1nc(Nc2ncc(C(=O)Nc3c(C)cccc3Cl)s2)cc(N2CCN(CCO)CC2)n1 [dasatinib]
# In short: as §1
# [7] = compound: Cc1ncc(-c2ccnc(Nc3ccc(S(C)(=O)=O)cc3)n2)n1C(C)C
# In short: as §1
# [8] = compound: Cn1cc(-c2ccc3c(c2)CCN3C(=O)Cc2cccc(C(F)(F)F)c2)c2c(N)ncnc21
# In short: as §1
# [9] = compound: Cn1cc(-c2ccc3nnc(C(F)(F)c4ccc5ncccc5c4)n3n2)cn1
# In short: as §1
# tipifarnib = compound: Cn1cncc1[C@@](N)(c1ccc(Cl)cc1)c1ccc2c(c1)c(-c1cccc(Cl)c1)cc(=O)n2C [tipifarnib]
# In short: as §1
# mubritinib = compound: FC(F)(F)c1ccc(/C=C/c2nc(COc3ccc(CCCCn4ccnn4)cc3)co2)cc1 [mubritinib]
# In short: as §1
# Sequence of UniProt Q16864 (Q16864 whole entry, looked up): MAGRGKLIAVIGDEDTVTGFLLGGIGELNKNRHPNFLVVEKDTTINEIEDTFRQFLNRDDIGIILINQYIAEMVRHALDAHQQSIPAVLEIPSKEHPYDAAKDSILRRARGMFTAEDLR
# Sequence of UniProt O00116 (O00116 whole entry, looked up): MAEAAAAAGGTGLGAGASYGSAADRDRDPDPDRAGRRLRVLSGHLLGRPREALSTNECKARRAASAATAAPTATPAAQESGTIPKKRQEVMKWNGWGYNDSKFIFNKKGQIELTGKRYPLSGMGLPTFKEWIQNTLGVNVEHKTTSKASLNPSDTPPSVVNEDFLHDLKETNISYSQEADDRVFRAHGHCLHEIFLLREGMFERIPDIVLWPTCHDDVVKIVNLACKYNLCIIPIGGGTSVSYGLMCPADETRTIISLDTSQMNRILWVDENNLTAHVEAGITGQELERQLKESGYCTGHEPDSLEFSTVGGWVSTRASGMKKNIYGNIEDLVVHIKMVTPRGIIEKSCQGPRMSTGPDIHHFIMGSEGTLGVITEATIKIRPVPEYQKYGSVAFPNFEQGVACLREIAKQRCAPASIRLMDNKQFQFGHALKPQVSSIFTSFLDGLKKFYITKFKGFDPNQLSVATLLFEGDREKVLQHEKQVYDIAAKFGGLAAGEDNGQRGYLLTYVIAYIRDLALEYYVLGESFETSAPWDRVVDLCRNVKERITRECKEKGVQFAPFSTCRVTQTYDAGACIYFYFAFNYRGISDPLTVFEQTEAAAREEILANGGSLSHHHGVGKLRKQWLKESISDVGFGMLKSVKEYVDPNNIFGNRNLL
# Sequence of UniProt P21283 (P21283 whole entry, looked up): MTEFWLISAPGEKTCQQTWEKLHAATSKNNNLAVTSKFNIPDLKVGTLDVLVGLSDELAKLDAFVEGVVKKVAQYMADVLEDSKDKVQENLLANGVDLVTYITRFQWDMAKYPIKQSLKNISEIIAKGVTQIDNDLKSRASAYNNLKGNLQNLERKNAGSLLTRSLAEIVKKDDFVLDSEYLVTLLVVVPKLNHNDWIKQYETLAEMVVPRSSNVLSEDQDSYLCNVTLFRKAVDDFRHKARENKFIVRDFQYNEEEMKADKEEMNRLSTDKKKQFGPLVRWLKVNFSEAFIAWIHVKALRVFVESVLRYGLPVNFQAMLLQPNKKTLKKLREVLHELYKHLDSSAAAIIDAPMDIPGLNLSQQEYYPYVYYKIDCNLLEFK
# Sequence of UniProt Q16186 (Q16186 whole entry, looked up): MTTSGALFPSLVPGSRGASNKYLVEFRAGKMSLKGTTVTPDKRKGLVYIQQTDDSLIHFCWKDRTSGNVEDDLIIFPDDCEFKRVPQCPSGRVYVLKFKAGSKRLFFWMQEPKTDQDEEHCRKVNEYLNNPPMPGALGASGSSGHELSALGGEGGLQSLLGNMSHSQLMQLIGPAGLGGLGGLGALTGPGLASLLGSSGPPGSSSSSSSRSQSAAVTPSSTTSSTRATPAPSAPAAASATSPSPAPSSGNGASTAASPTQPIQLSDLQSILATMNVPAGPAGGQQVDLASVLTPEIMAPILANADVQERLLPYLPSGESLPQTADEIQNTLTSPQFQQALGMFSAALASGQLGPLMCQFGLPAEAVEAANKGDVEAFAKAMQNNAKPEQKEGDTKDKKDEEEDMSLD
# Sequence of UniProt Q8N6D5 (Q8N6D5 whole entry, looked up): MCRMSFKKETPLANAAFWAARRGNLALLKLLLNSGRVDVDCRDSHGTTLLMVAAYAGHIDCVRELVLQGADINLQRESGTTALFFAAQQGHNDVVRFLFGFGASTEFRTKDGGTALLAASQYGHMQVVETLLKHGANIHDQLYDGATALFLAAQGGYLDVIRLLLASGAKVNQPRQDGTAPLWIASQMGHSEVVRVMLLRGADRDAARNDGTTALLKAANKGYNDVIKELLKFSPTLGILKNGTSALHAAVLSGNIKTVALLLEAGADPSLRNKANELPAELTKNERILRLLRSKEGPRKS
# Sequence of UniProt Q9UKG1 (Q9UKG1 whole entry, looked up): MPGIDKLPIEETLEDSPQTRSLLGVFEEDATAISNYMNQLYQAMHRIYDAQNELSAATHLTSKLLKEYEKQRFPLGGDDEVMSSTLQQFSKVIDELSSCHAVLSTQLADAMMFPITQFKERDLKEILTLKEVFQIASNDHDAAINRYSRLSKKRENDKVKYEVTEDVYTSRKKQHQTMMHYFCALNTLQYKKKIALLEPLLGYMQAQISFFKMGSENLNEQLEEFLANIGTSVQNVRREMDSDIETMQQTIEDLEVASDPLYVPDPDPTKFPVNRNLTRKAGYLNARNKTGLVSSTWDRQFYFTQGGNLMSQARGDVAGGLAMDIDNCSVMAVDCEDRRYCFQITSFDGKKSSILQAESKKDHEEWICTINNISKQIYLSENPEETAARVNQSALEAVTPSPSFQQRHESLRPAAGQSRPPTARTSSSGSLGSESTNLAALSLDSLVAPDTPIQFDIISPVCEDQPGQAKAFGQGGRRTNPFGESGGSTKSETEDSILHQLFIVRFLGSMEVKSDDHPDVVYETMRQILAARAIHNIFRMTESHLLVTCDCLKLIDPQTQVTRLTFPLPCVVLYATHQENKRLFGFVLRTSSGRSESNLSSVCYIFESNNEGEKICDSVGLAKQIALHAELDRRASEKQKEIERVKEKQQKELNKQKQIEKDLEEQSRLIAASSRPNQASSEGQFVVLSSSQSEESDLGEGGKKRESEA
# Sequence of UniProt Q9UII2 (Q9UII2 whole entry, looked up): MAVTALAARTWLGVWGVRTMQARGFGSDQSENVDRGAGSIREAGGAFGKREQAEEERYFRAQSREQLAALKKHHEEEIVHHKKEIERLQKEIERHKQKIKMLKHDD
# Sequence of UniProt P42025 (P42025 whole entry, looked up): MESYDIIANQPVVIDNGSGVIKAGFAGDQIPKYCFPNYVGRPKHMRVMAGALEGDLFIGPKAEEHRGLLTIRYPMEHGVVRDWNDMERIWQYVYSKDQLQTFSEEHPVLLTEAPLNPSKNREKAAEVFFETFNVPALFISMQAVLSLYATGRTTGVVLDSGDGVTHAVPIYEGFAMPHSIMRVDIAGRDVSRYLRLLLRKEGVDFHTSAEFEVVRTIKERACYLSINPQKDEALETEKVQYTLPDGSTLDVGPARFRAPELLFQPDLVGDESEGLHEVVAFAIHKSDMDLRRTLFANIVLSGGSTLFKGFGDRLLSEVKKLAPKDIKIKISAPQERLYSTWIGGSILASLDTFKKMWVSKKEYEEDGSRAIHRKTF
# Sequence of UniProt Q99798 (Q99798 whole entry, looked up): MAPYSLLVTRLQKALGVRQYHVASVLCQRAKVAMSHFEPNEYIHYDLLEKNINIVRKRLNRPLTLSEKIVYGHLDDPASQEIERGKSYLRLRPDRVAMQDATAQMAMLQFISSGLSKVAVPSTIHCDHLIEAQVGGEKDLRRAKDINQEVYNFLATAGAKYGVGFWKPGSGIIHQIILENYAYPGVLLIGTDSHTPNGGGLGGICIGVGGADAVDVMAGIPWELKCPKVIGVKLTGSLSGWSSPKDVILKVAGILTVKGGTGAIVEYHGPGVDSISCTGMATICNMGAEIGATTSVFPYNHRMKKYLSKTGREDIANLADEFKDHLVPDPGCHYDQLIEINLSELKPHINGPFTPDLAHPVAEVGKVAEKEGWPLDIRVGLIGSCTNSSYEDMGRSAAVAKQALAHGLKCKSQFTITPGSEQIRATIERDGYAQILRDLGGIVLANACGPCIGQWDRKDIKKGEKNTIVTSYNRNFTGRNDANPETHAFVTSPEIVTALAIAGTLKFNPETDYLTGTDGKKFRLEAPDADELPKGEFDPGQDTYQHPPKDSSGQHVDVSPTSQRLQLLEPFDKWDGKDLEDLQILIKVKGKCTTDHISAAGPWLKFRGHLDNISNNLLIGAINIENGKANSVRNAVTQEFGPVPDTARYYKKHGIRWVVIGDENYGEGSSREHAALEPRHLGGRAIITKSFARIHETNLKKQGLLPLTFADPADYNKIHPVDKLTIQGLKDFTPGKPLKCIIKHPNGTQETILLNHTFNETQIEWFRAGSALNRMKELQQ
# Sequence of UniProt P40616 (P40616 whole entry, looked up): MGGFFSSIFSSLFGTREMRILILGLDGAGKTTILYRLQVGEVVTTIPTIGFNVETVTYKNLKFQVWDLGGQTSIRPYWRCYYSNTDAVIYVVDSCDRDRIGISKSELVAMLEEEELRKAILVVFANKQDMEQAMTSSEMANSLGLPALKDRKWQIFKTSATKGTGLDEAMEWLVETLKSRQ
# Sequence of UniProt Q96CW1 (Q96CW1 whole entry, looked up): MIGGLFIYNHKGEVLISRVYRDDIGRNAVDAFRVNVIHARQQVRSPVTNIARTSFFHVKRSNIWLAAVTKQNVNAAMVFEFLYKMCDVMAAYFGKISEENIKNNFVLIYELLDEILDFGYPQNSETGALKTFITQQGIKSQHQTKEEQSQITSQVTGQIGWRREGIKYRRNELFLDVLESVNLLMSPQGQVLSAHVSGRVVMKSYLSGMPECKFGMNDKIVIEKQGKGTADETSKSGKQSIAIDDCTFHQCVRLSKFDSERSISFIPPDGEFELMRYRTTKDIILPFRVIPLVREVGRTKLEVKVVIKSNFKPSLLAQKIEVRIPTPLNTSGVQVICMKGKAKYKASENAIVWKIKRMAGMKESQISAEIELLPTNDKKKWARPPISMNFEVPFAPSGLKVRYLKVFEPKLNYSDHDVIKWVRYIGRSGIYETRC
# Sequence of UniProt Q8N6S5 (Q8N6S5 whole entry, looked up): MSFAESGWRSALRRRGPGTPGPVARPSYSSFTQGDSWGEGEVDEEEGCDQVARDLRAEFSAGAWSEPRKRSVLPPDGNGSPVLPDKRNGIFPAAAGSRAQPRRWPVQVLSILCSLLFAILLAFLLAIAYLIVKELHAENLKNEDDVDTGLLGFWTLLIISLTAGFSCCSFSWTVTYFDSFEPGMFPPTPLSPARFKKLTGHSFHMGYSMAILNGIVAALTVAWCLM
Target,log2 fold change [1],log2 fold change (crizotinib),log2 fold change [2],log2 fold change [3],log2 fold change (duvelisib),log2 fold change (gandotinib),log2 fold change (tozasertib),log2 fold change [4],log2 fold change (doramapimod),log2 fold change (ispinesib),log2 fold change (bafetinib),log2 fold change [5],log2 fold change (nilotinib),log2 fold change [6],log2 fold change (dasatinib),log2 fold change [7],log2 fold change [8],log2 fold change [9],log2 fold change (tipifarnib),log2 fold change (mubritinib)
ACSL3 (UniProt O95573),0.009,-0.013,0.011,-0.024,0.043,-0.046,0.001,0.097,-0.033,-0.024,-0.066,0.042,-0.086,-0.048,-0.06,0.011,0.029,0.075,-0.042,0
ARL1 (UniProt P40616),0.01,-0.073,0.094,-0.092,-0.004,-0.111,0.028,0.031,0.018,-0.064,0.114,0.205,-0.174,-0.017,-0.131,0.096,0.055,0.019,-0.123,-0.046
ARL6IP6 (UniProt Q8N6S5),0.046,-0.016,0.017,-0.042,-0.005,-0.008,-0.22,-0.042,0.03,0.175,-0.096,0.024,-0.027,0.019,0.098,0.036,0.012,-0.186,-0.054,0.04
APPL1 (UniProt Q9UKG1),-0.019,-0.015,-0.078,0.034,0.077,0.123,-0.028,-0.003,0.032,-0.098,-0.013,-0.092,-0.046,0.161,-0.003,0.002,0.03,-0.001,-0.051,-0.029
ATP6V1F isoform 2 (UniProt Q16864),-0.303,0.034,-0.025,-0.031,0.309,0.138,0.06,-0.043,0.007,0.076,0,-0.053,0.078,-0.03,0.034,-0.028,0.101,0.132,0.32,0.045
ATP6V1C1 (UniProt P21283),-0.05,0.1,-0.05,0.14,0.049,0.033,0.116,0.041,0.015,0.122,-0.083,0.063,-0.137,-0.191,-0.045,0.115,-0.083,-0.105,0.03,0.083
ACO2 (UniProt Q99798),0,-0.022,0.102,-0.085,0.03,-0.088,-0.024,0.078,-0.026,0.041,0.021,-0.025,-0.02,0.013,-0.118,-0.013,0.043,-0.016,-0.064,-0.522 (active)
ACTR1B (UniProt P42025),0,-0.009,0.156,0.072,0.009,-0.167,0.073,-0.022,0,0.124,-0.062,-0.221,0.034,-0.011,0.034,0.083,-0.011,0.003,0.077,-0.001
AP2M1 (UniProt Q96CW1),0.018,-0.066,-0.04,-0.193,-0.036,-0.002,-0.09,-0.007,0.029,0.044,0.042,-0.012,0.012,0.031,0.048,-0.02,-0.013,-0.004,0.02,-0.035
ARMC8 (UniProt Q8IUR7),0.005,0.013,0.005,-0.015,0.07,-0.045,0.063,0.165,0.014,0.051,0.021,-0.026,-0.036,0.038,-0.082,-0.008,-0.019,-0.112,0.007,-0.053
ATP5IF1 (UniProt Q9UII2),0.004,0.058,-0.006,0.018,-0.035,-0.056,-0.079,-0.082,-0.015,-0.019,-0.039,-0.101,-0.038,0.005,0.055,-0.042,-0.002,0.094,0.059,0.033
ASH2L (UniProt Q9UBL3),0.008,0.126,0.046,0.058,0.028,0.004,0.068,0.02,-0.068,0.036,0,-0.013,-0.008,-0.041,-0.004,0.013,-0.07,-0.017,-0.041,-0.023
AGPS (UniProt O00116),0.016,-0.038,0.048,-0.053,0.099,-0.047,-0.005,0.19,0.018,0.015,-0.068,0.025,0.039,-0.012,-0.023,0.006,0.09,0.01,0.032,0.112
ADRM1 (UniProt Q16186),0.006,-0.109,-0.028,0.138,-0.036,-0.056,-0.028,0.069,0.041,-0.05,0.238 (active),0.072,0.028,0.063,-0.036,0.006,-0.061,-0.003,0.01,-0.006
AAR2 (UniProt Q9Y312),-0.06,-0.081,0.019,0.054,0.045,-0.29,0.011,0.021,-0.038,0.085,-0.019,-0.062,0.058,0.009,-0.006,0.019,-0.079,-0.034,0.004,-0.036
ANKRD29 (UniProt Q8N6D5),0.125,0.019,0.042,-0.043,0.139,0.185,-0.072,0.017,0.097,-0.055,0.063,-0.027,-0.09,-0.057,-0.002,0.053,0.22,0.133,-0.223,0.083

# Source: the supplement of paper PMC10849652
